Test [1] is described as follows: NCI Yeast Anticancer Drug Screen. Data for the rad50 strain (AID 155).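 Also: 0% = growth of vehicle-only cultures of the same strain.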 The conditions noted are these: S. cerevisiae rad50 strain growth inhibition, stronger effect = higher value. The method in brief:
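Vehicle-treated cultures provide the reference for the growth inhibition reported for compound-exposed, repair-deficient yeast.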

Test [2] in a line: NCI Yeast Anticancer Drug Screen. Data for the mec2-1 strain (AID 157). The conditions noted are these: S. cerevisiae mec2-1 strain, stronger effect = higher value. Summed up: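 Cells of the genetically defined mec2-1 yeast strain are incubated with test compound. Inhibition of growth is calculated against vehicle-treated controls.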
The nature of test [3]: NCI Yeast Anticancer Drug Screen. Data for the sgs1 mgt1 strain (AID 161).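 Also: 0% = growth of cultures given vehicle only.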 The conditions noted are these: S. cerevisiae sgs1 mgt1 strain, stronger effect = higher value. Summed up:
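Inhibition of yeast growth, normalised to vehicle-treated controls, is reported for a strain bearing genetic alterations in DNA damage repair.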

A short description of test [4]: NCI Yeast Anticancer Drug Screen. Data for the cln2 rad14 strain (AID 165).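 Also: 0% = growth equal to vehicle treated cultures.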 The conditions noted are these: S. cerevisiae cln2 rad14 strain, stronger effect = higher value. The method in brief: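 The screen exposed genetically defined yeast (cln2 rad14) to test compounds and scored growth inhibition relative to vehicle-treated controls.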
Test [5] in a line: NCI Yeast Anticancer Drug Screen. Data for the bub3 strain (AID 167). The conditions noted are these: S. cerevisiae bub3 mutant strain, stronger effect = higher value. The method in brief:
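Mutant yeast screening strain plus compound; vehicle-treated cultures serve as the 0% inhibition reference.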

Test [6] in a line: NCI Yeast Anticancer Drug Screen. Data for the mlh1 rad18 strain (AID 175). The conditions noted are these: S. cerevisiae mlh1 rad18 strain growth inhibition, stronger effect = higher value. Summed up:
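Compound-treated yeast growth, normalised to vehicle controls. Strain bears defined DNA repair mutations.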

Where [7] appears, read: at 5.0 µM (retest, dose inferred, filed as 0.5).
Setting [8] is: at 50.0 µM (retest, dose inferred, filed as 5.0).

“And” between values parts separate entries of the source, which are not always exact repeats. Identical values can stand only once. About 79,000 compounds went through this panel and 15% of them were active in at least one assay; those are over-represented in the sample as a whole. The source holds several records for some structures; these can differ, active in one and inactive in another. The source made the active and inactive calls. Rule as the data show it: active = growth inhibition above about 70%; inactive = the rest.

Turning to `CO[C@H](C(=O)[C@@H](O)[C@@H](C)O)[C@@H]1Cc2cc3cc(OC4CC(OC5CC(O)C(O)C(C)O5)C(O)C(C)O4)c(C)c(O)c3c(O)c2C(=O)[C@H]1OC1CC(OC2CC(OC3CC(C)(O)C(O)C(C)O3)C(O)C(C)O2)C(O)C(C)O1` (stereo not given in full), the growth inhibition in test [1] (setting [7]) is 12% (inactive); in test [1] (setting [8]), 77% (active); in test [1] (at 50.0 µM), 72.1% (active) and 5.15% (inactive); in test [2] (setting [7]), 7% (inactive); in test [2] (setting [8]) it was 39% (inactive); in test [2] (at 50.0 µM), 33% (inactive) and -0.5% (inactive). Further, the growth inhibition was 6% (inactive) in test [3] (setting [7]); 37% (inactive) in test [3] (setting [8]); 62.4% (inactive) and 17.8% (inactive) in test [3] (at 50.0 µM); 21% (inactive) in test [4] (setting [7]); 47% (inactive) in test [4] (setting [8]); 93.2% (active) and 11.2% (inactive) in test [4] (at 50.0 µM). The growth inhibition in test [5] (setting [7]) is -2% (inactive); in test [5] (setting [8]), 43% (inactive); in test [5] (at 50.0 µM), 44.5% (inactive) and 24.1% (inactive); in test [6] (setting [7]) it was 4% (inactive); in test [6] (setting [8]) it was 33% (inactive); in test [6] (at 50.0 µM), 41.5% (inactive) and 14.4% (inactive).

Take `O=C(NO)c1cccnc1`: the growth inhibition in test [1] (setting [7]) is 2% (inactive); in test [1] (setting [8]), 3% (inactive); in test [1] (at 50.0 µM) it was 66.3% (inactive); in test [2] (setting [7]), 2% (inactive); in test [2] (setting [8]), -1% (inactive); in test [2] (at 50.0 µM) it was 16.1% (inactive). The growth inhibition in test [3] (setting [7]) is -4% (inactive); in test [3] (setting [8]) it was -3% (inactive); in test [3] (at 50.0 µM), 29.1% (inactive); in test [4] (setting [7]) it was 1% (inactive); in test [4] (setting [8]), 0% (inactive); in test [4] (at 50.0 µM) it was 14.8% (inactive). The growth inhibition in test [5] (setting [7]) was 4% (inactive); in test [5] (setting [8]), -2% (inactive); in test [5] (at 50.0 µM) it was 11.8% (inactive); in test [6] (setting [7]) it was 3% (inactive); in test [6] (setting [8]), 5% (inactive); in test [6] (at 50.0 µM) it was 16.4% (inactive).

As for `O=NC1C(Cl)C2CC1C1C(Br)C(Br)CC21` (stereo not given), the growth inhibition is 4% (inactive) and 3% (inactive) in test [1] (setting [7]); 4% (inactive) and 46% (inactive) in test [1] (setting [8]); 3.2% (inactive) and 55.5% (inactive) and 48.2% (inactive) in test [1] (at 50.0 µM); 23% (inactive) and 4% (inactive) in test [2] (setting [7]); 2% (inactive) and 22% (inactive) in test [2] (setting [8]); 1.4% (inactive) and 32.1% (inactive) and 34% (inactive) in test [2] (at 50.0 µM). Further, the growth inhibition in test [3] (setting [7]) is -3% (inactive) and -2% (inactive); in test [3] (setting [8]) it was 2% (inactive) and 29% (inactive); in test [3] (at 50.0 µM), 19.9% (inactive) and 66.5% (inactive) and 56.3% (inactive); in test [4] (setting [7]), 1% (inactive) and 0% (inactive); in test [4] (setting [8]) it was 1% (inactive) and 16% (inactive); in test [4] (at 50.0 µM), -26.6% (inactive) and 7.1% (inactive) and 6.65% (inactive). Moreover, the growth inhibition in test [5] (setting [7]) was 4% (inactive) and 0% (inactive); in test [5] (setting [8]), -7% (inactive) and 7% (inactive); in test [5] (at 50.0 µM) it was -5.1% (inactive) and 11.2% (inactive) and 8.2% (inactive); in test [6] (setting [7]) it was 6% (inactive) and 4% (inactive); in test [6] (setting [8]), 31% (inactive) and 52% (inactive); in test [6] (at 50.0 µM), 30.6% (inactive) and 69.8% (inactive) and 59.1% (inactive).

As for `O=C1COC(=O)/C1=C/c1ccc2c(c1)OCO2`, the growth inhibition in test [1] (setting [7]) is 12% (inactive) and 15% (inactive); in test [1] (setting [8]), 78% (active) and 86% (active); in test [1] (at 50.0 µM), 76.6% (active) and 77.4% (active); in test [2] (setting [7]), 16% (inactive) and 26% (inactive); in test [2] (setting [8]), 84% (active) and 90% (active); in test [2] (at 50.0 µM), 64.1% (inactive) and 84.5% (active). The growth inhibition in test [3] (setting [7]) was 18% (inactive); in test [3] (setting [8]) it was 69% (inactive) and 93% (active); in test [3] (at 50.0 µM), 78.5% (active) and 86.4% (active); in test [4] (setting [7]), 4% (inactive) and 15% (inactive); in test [4] (setting [8]) it was 71% (active) and 61% (inactive); in test [4] (at 50.0 µM) it was 56% (inactive) and 54.6% (inactive). Moreover, the growth inhibition is 2% (inactive) and 4% (inactive) in test [5] (setting [7]); 82% (active) and 89% (active) in test [5] (setting [8]); 65.5% (inactive) and 88% (active) in test [5] (at 50.0 µM); 9% (inactive) and 14% (inactive) in test [6] (setting [7]); 81% (active) in test [6] (setting [8]); 93.2% (active) and 95.1% (active) in test [6] (at 50.0 µM).

In the case of `Nc1nc(Cl)cc(NCCCCCCCCCCNc2cc(Cl)nc(N)n2)n1`, the growth inhibition in test [1] (setting [7]) was -4% (inactive); in test [1] (setting [8]), 96% (active); in test [1] (at 50.0 µM), 28.9% (inactive); in test [2] (setting [7]) it was 3% (inactive); in test [2] (setting [8]), 100% (active); in test [2] (at 50.0 µM), 19.1% (inactive). In addition, the growth inhibition in test [3] (setting [7]) is -1% (inactive); in test [3] (setting [8]) it was 100% (active); in test [3] (at 50.0 µM), 0.05% (inactive); in test [4] (setting [7]), 10% (inactive); in test [4] (setting [8]) it was 99% (active); in test [4] (at 50.0 µM), 52.1% (inactive). For the same molecule, the growth inhibition in test [5] (setting [7]) is -7% (inactive); in test [5] (setting [8]), 99% (active); in test [5] (at 50.0 µM), 18.8% (inactive); in test [6] (setting [7]), 14% (inactive); in test [6] (setting [8]), 99% (active); in test [6] (at 50.0 µM), 33% (inactive).
